Assay results taken from PubChem BioAssay (NCATS).
Inconclusive results are not listed. Entries that show only a call come without a potency. A number with no mark means an inactive call. The source made the active and inactive calls. Unless noted, the call rests on the fitted dose curve; in most records, active means well fitted curve in the direction sought with a large enough effect; inconclusive means small, poorly fitted or top-dose-only effect, or another doubt; inactive means no such curve, though single readings can be large; an effect the other way counts as inactive or inconclusive.

What was measured:
[1] = biological target: Aldehyde dehydrogenase, mitochondrial (Homo sapiens) (UniProt P05091); experiment: qHTS for Inhibitors of the Aldehyde Dehydrogenase Family (ALDH2) Confirmatory screens (AID 2061303; active means well fitted inhibition curve with a large enough effect; title and protocol of this record describe different tests; further: potency means the concentration at half of the fitted maximal effect; nearly all actives have a fitted effect of over 45% in size)
[2] = biological target: Aldehyde dehydrogenase, mitochondrial (Homo sapiens) (UniProt P05091); experiment: qHTS for Inhibitors of the Aldehyde Dehydrogenase Family (ALDH2) Primary screen (AID 2061308); further: nearly all actives have a fitted effect of over 55% in size; further: potency means the concentration at half of the fitted maximal effect
[3] = biological target: Retinaldehyde dehydrogenase 3 (Homo sapiens) (UniProt P47895); experiment: qHTS for Inhibitors of the Aldehyde Dehydrogenase Family (ALDH1A3) Primary screen (AID 2061315); further: potency means the concentration at half of the fitted maximal effect
[4] = biological target: Aldehyde dehydrogenase 1A1 (Homo sapiens) (UniProt P00352); experiment: qHTS for Inhibitors of the Aldehyde Dehydrogenase Family (ALDH1A1) Confirmatory screens (AID 2061316); further: potency means the concentration at half of the fitted maximal effect; nearly all actives have a fitted effect of over 65% in size
[5] = biological target: Retinaldehyde dehydrogenase 3 (Homo sapiens) (UniProt P47895); experiment: qHTS for Inhibitors of the Aldehyde Dehydrogenase Family (ALDH1A3) Confirmatory screens (AID 2061311); further: potency means the concentration at half of the fitted maximal effect; nearly all actives have a fitted effect of over 60% in size
[6] = BET inhibitor-based combinations targeting novel dependencies in MECOM-rearranged (r) AML: SET-2 cell line (AID 2202231); conditions: SET-2 AML cells viability, CellTiter-Glo luminescence, 48 h; viability: active compounds read low, concentration not given here; further: nearly all actives have a fitted effect of over 35% in size; further: potency means the concentration at half of the fitted maximal effect
How it was run: (§1)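 AML cell lines seeded at 500 cells/well, treated with 11-point dose curves for 48 h. Viability by CellTiter-Glo luminescence, normalised to DMSO and empty wells; activity expressed as AUC and per-cell-line Z-transformed AUC.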

[7] = BET inhibitor-based combinations targeting novel dependencies in MECOM-rearranged (r) AML: OCI-AML3 cell line (AID 2202232); conditions: Potency: OCI-AML3 viability; further: nearly all actives have a fitted effect of over 35% in size; further: potency means the concentration at half of the fitted maximal effect
How it was run: as §1

[8] = BET inhibitor-based combinations targeting novel dependencies in MECOM-rearranged (r) AML: MV-4-11 cell line (AID 2202233); further: potency means the concentration at half of the fitted maximal effect; nearly all actives have a fitted effect of over 45% in size
How it was run: (§2)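 Cells at 500/well were exposed for 48 hr to MIPE v5.0 drugs as 11-point dose curves. Viability was read by CellTiter-Glo luminescence and normalized to DMSO and empty-well controls. Activity was expressed as AUC and per-cell-line Z-AUC.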

[9] = BET inhibitor-based combinations targeting novel dependencies in MECOM-rearranged (r) AML: HNT-34 cell line (AID 2202234); further: nearly all actives have a fitted effect of over 35% in size; further: potency means the concentration at half of the fitted maximal effect
How it was run: as §2

[10] = BET inhibitor-based combinations targeting novel dependencies in MECOM-rearranged (r) AML: UCSD-AML1 cell line (AID 2202235); further: nearly all actives have a fitted effect of over 40% in size; further: potency means the concentration at half of the fitted maximal effect
How it was run: as §2

[11] = BET inhibitor-based combinations targeting novel dependencies in MECOM-rearranged (r) AML: AML-194 cell line (AID 2202237; further: nearly all actives have a fitted effect of over 40% in size; further: potency means the concentration at half of the fitted maximal effect)
How it was run: as §1

[12] = biological target: Retinaldehyde dehydrogenase 3 (Homo sapiens) (UniProt P47895); experiment: qHTS for Inhibitors of the Aldehyde Dehydrogenase Family (ALDH1A3) Validation screen (AID 2061312); further: nearly all actives have a fitted effect of over 45% in size
[13] = BET inhibitor-based combinations targeting novel dependencies in MECOM-rearranged (r) AML: AML-191 cell line (AID 2202236; further: nearly all actives have a fitted effect of over 35% in size; further: potency means the concentration at half of the fitted maximal effect)
How it was run: as §1

Structure (SMILES): c1cc(NCCc2c[nH]c3ccccc23)cc(Nc2ccncc2)c1
- Potency [1]: 25.1 µM (active)
- Potency [2]: 10 µM (active)
- Potency [3]: inactive
- Potency [4]: 11.3 µM (active)

Structure (SMILES): COc1ccc(S(=O)(=O)Nc2cccnc2Nc2ccc(O)cc2)cc1
- Potency [2]: inactive
- Potency [5]: 10.1 µM (active)
- Potency [3]: 7.94 µM (active)
- Potency [4]: 6.34 µM (active)
- Potency [6]: 1.32 µM (active)
- Potency [7]: 0.662 µM (active)
- Potency [8]: 0.742 µM (active)
- Potency [9]: 0.59 µM (active)
- Potency [10]: 0.468 µM (active)
- Potency [11]: 0.662 µM (active)

Structure (SMILES): CN(C)CCc1c[nH]c2ccc(C[C@H]3COC(=O)N3)cc12
- Potency [2]: inactive
- Potency [12]: inactive
- Potency [3]: inactive

Structure (SMILES): Cc1nc2n(c(=O)c1CCN1CCC(c3noc4cc(F)ccc34)CC1)CCC[C@H]2O
- Potency [2]: inactive
- Potency [12]: inactive
- Potency [3]: inactive

Structure (SMILES): COc1ccc2cc(OCC3(C(=O)O)CN(C(=O)c4ccc(F)cc4)C3)ccc2c1
- Potency [2]: inactive
- Potency [12]: inactive
- Potency [3]: inactive
- viability [6]: 113%
- Potency [7]: inactive
- Potency [9]: inactive
- Potency [10]: inactive
- Potency [13]: inactive
- Potency [11]: inactive

Structure (SMILES): CC(=O)N(C)C1(c2ccccc2)CCN(CCC[C@]2(c3ccc(Cl)c(Cl)c3)CCCN(C(=O)c3ccccc3)C2)CC1
- Potency [2]: inactive
- Potency [12]: inactive
- Potency [3]: inactive

Structure (SMILES): O=C(O)CC1CCC(c2ccc(NC(=O)c3nnc(Nc4ccc(F)c(F)c4)o3)cc2)CC1 (stereo not given)
- Potency [2]: inactive
- Potency [12]: inactive
- Potency [3]: inactive

Structure (SMILES): Fc1ccc(CNc2ncnc3ccc(F)cc23)cc1
- Potency [2]: inactive
- Potency [12]: inactive
- Potency [3]: inactive
- Potency [6]: 2.63 µM (active)
- Potency [7]: 4.17 µM (active)
- Potency [8]: 5.9 µM (active)
- Potency [9]: 16.6 µM (active)
- Potency [10]: inactive
- Potency [11]: inactive

Structure (SMILES): O=C(Nc1ccc(F)cc1)N1CCc2ccccc2C1c1ccc(C(F)(F)F)cc1 (stereo not given)
- Potency [2]: inactive
- Potency [12]: inactive
- Potency [3]: inactive

Structure (SMILES): O=C(NCCCn1ccnc1)c1cc(-c2ccco2)on1
- Potency [2]: inactive
- Potency [12]: inactive
- Potency [3]: inactive

Structure (SMILES): C[C@H](NC(c1cccc(C[P+](=O)O)c1)[C@H](C)O)c1ccc(Cl)c(Cl)c1 (stereo not given in full)
- Potency [2]: inactive
- Potency [3]: inactive

Structure (SMILES): c1ccc(-c2csc(N3CCOCC3)n2)cc1
- Potency [2]: inactive
- Potency [12]: inactive
- Potency [3]: inactive

Structure (SMILES): CC(OC1OCCN(Cc2n[nH]c(=O)[nH]2)C1c1ccc(F)cc1)c1cc(C(F)(F)F)cc(C(F)(F)F)c1 (stereo not given)
- Potency [2]: inactive
- Potency [12]: inactive
- Potency [3]: inactive

Structure (SMILES): Oc1ccc([C@H]2COc3cc(O)ccc3C2)cc1
- Potency [2]: inactive
- Potency [12]: inactive
- Potency [3]: inactive

Structure (SMILES): COc1cc(-c2nn(C3CCC(N4CCN(C(C)=O)CC4)CC3)c3ncnc(N)c23)ccc1NC(=O)c1cc2ccccc2n1C (stereo not given)
- Potency [2]: inactive
- Potency [12]: inactive
- Potency [3]: inactive
- Potency [6]: 9.34 µM (active)
- Potency [7]: 7.42 µM (active)
- Potency [8]: 9.34 µM (active)
- Potency [9]: 2.09 µM (active)
- Potency [13]: 5.9 µM (active)
- Potency [11]: 4.17 µM (active)

Structure (SMILES): NC(=O)Nc1cc(-c2cccc(F)c2)sc1C(=O)N[C@H]1CCCNC1
- Potency [2]: inactive
- Potency [12]: inactive
- Potency [3]: inactive
- Potency [6]: 0.934 µM (active)
- Potency [7]: 0.468 µM (active)
- Potency [8]: 0.0021 µM (active)
- Potency [9]: 0.468 µM (active)
- Potency [10]: 0.296 µM (active)
- Potency [13]: 0.332 µM (active)
- Potency [11]: 0.372 µM (active)

Structure (SMILES): Clc1ccc2c(c1)C1=NCCN1c1c(-c3noc(C4CC4)n3)ncn1-2
- Potency [2]: inactive
- Potency [12]: inactive
- Potency [3]: inactive

Structure (SMILES): NC(=O)CCCSc1nc(N)nc(-c2c(Cl)cc3c4c(cccc24)COC3)n1
- Potency [2]: inactive
- Potency [12]: inactive
- Potency [3]: inactive

Structure (SMILES): CCC[C@H](N[C@H]1CCc2cc(F)cc(F)c2C1)C(=O)Nc1cn(C(C)(C)CNCC(C)(C)C)cn1
- Potency [2]: inactive
- Potency [12]: inactive
- Potency [3]: inactive
- Potency [7]: 11.8 µM (active)
- Potency [10]: inactive
- Potency [11]: inactive

Structure (SMILES): O=C(O)[C@H](Cc1ccccc1)Oc1ccc(-c2ccccc2)cc1
- Potency [2]: inactive
- Potency [12]: inactive
- Potency [3]: inactive

Structure (SMILES): CC(C)(C)c1ccc(-c2nc3c(N4CCN(Cc5ccc6nccnc6c5)CC4)cccc3[nH]2)cc1
- Potency [2]: inactive
- Potency [12]: inactive
- Potency [3]: inactive

Structure (SMILES): CN1CCN(Cc2ccc(NC(=O)Cc3ccc(Oc4cc(NC(=O)C5CC5)ncn4)cc3)cc2C(F)(F)F)CC1
- Potency [2]: inactive
- Potency [12]: inactive
- Potency [3]: inactive

Structure (SMILES): Cc1cc(C(=O)Nc2cccc(C(=O)Nc3cccc(C(F)(F)F)c3)c2)on1
- Potency [2]: inactive
- Potency [12]: inactive
- Potency [3]: inactive

Structure (SMILES): CC(NCCCc1cccc(C(F)(F)F)c1)c1cccc2ccccc12 (stereo not given)
- Potency [2]: inactive
- Potency [12]: inactive
- Potency [3]: inactive

Structure (SMILES): Cc1nc(C)c(-c2ccc(C3CCC(CC(=O)O)CC3)cc2)nc1C(N)=O (stereo not given)
- Potency [2]: inactive
- Potency [12]: inactive
- Potency [3]: inactive
